In PubChem BioAssay AID1347426 (Functional Genomics Laboratory (NCATS/FGL), 2020) one finds median seed-adjusted z-score data, which are given here for 108 sequences.

About 1,400 (4.5%) of roughly 31,000 sequences were called active. This is one part of a sample in which actives are shown more often than they occur. A number with no mark means an inactive call.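 The calls were made as follows: active = median seed-adjusted z-score above 1 or below -1; inactive = the rest.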

A short description of the experiment: Novel Modifiers of Survival Motor Neuron (SMN) Protein: Gene Identification via Genome-wide siRNA Screen.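 Also: luminescence tracks full-length SMN protein made from the SMN2 reporter.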 The following applies: HEK293T SMN2-luciferase reporter, siRNA knockdown, 72 h; actives lie on both sides. The method in brief:
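Luciferase signal, proportional to full-length SMN made from an SMN2 cDNA reporter in stable HEK293T cells, was read 72 h after siRNA reverse transfection. Values were expressed as MAD scores after non-targeting-control normalization and log10 conversion; seed analysis flagged off-targets.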
On the technique in general: A reporter such as luciferase makes a cellular process visible.
In the case of GCUCAGAUAAAGUACAGAATT against GGCX, the median seed-adjusted z-score was -0.362.

As for ACAGCUCCGUGUUGACUCATT against FOXG1, the median seed-adjusted z-score is 0.749.

GGAAAGGAAUGGUCACGAATT against ZNF321: the median seed-adjusted z-score was -0.642.

In the case of GAAUCUGGUGGGCCCUUUATT against POFUT2, the median seed-adjusted z-score was -0.86.

UGACCGAUGUCUUCCUUAUTT against RHOQ: the median seed-adjusted z-score is -0.328.

Take CAUUAUCGAUACUAUGUAATT against PSMD6: the median seed-adjusted z-score is -1.03 (active).

As for CCAUGUUACCAUACAAUAATT against MXD1, the median seed-adjusted z-score was -0.763.

Consider GCAUAUUAAGGAGACCUAUTT against HSD17B6, for which the median seed-adjusted z-score was 0.573.

Take GUACGUCCAUUAUGGAGAATT against GPR82: the median seed-adjusted z-score is -0.83.

CAAUCUUCUUGGGAUUAUUTT against TRPC7: the median seed-adjusted z-score was 0.146.

Turning to GCGCGCUACUUUGGGAUAATT against POLR2E, the median seed-adjusted z-score is -1.25 (active).

For the sequence CCCAAGAACUGCUACGUCATT against SMPD2, the median seed-adjusted z-score is -0.406.

With GGAGGAACUCGAAUCAUUUTT against EIF4EBP2, the median seed-adjusted z-score is 0.517.

Turning to GCAUCGUGGUGUCAAGUCATT against ZBTB12, the median seed-adjusted z-score was 0.0993.

Consider GACCAUGAAUUUCAUUGUATT against MYLK3, for which the median seed-adjusted z-score is 0.316.

For GAUAAAAGGAUGGAUGAAATT against PRPF6, the median seed-adjusted z-score was -1.06 (active).

As to CCAUCAACAUCGCCCUGAATT against PLOD1, the median seed-adjusted z-score was 0.481.

In the case of GAAAUGACAUUAGCUGAUUTT against CLIC4, the median seed-adjusted z-score is -0.498.

As to GCUUUCGUCAAGUCAAAGATT against TIRAP, the median seed-adjusted z-score is -0.431.

GGAGGAUACUUUAGAACAATT against NDC80: the median seed-adjusted z-score is 0.0855.

Regarding GGAAGAAAGCGGGACUUUUTT against PPME1, the median seed-adjusted z-score is 0.342.

Take GGUUUGAUGUAGGCCCAAUTT against MTFMT: the median seed-adjusted z-score was -0.0119.

Turning to GACUCAUACCAAUCACGAATT against JMJD1A, the median seed-adjusted z-score is 0.466.

With CGGUAUGCCUGUGACGACATT against FCER2, the median seed-adjusted z-score was -1.75 (active).

On to AGAUCUCGUGGUUCUGGAATT against RPUSD1, for which the median seed-adjusted z-score was 0.327.

On to GGCUCAAGGGCUUUGCUGATT against ADSSL1, for which the median seed-adjusted z-score was 0.0976.

For CACUGUUUAUGUAUAUGGATT against RHOT1, the median seed-adjusted z-score was -0.189.

For the sequence GCUGUGGAUUGUCCAACAATT against NPY5R, the median seed-adjusted z-score was 0.213.

As to GCUCCAACAUGGUCUACAATT against POLE, the median seed-adjusted z-score was -1.55 (active).

For GGAUCACGAUGAAGACAAATT against CTSL3, the median seed-adjusted z-score is 1.07 (active).

As to GCCUGAACCUCAUCCUUAUTT against ENPP1, the median seed-adjusted z-score was -0.273.

Turning to CCAGUACCAAAGUUGAUAATT against RB1, the median seed-adjusted z-score is 0.49.

As for ACAAAGCUGCUGUGCUAUATT against BET1, the median seed-adjusted z-score was 0.394.

As for CAUCAUCAGUUUUUCGAUUTT against AHCTF1, the median seed-adjusted z-score is -0.501.

With CGACAUAACUAUGUUCGGATT against ETF1, the median seed-adjusted z-score is -1.12 (active).

For the sequence ACAUCAAAACACCAGCUUUTT against YBX2, the median seed-adjusted z-score is 0.362.

Take UGCCCGUCAUUGUCUCCAATT against KCNA7: the median seed-adjusted z-score was 0.394.

Consider CAUUAACAUUGUUCGCAAATT against ACO2, for which the median seed-adjusted z-score is -1.57 (active).

With GCAGUGAUCUAGUCUCUUUTT against GLRX, the median seed-adjusted z-score is -0.0561.

Consider AAAUCCCUUUGACACCUUUTT against DNAJB1, for which the median seed-adjusted z-score was 0.466.

As for GGAUGUAUGACAUCUGUAATT against STC1, the median seed-adjusted z-score is -1.36 (active).

Regarding CCAAUACAGUGGACAGUUATT against EMR1, the median seed-adjusted z-score is 0.255.

For the sequence GCAAGUCGUCUAUUCAGAATT against RRAGD, the median seed-adjusted z-score was 0.313.

Take CAAUGUCCAGGGUAUCAUUTT against HAO2: the median seed-adjusted z-score was 0.039.

Regarding CGCCCAACCUUACUACCUUTT against TXNDC14, the median seed-adjusted z-score was -2.39 (active).

For the sequence AGACCAUCCCUAACGGAUATT against PRELP, the median seed-adjusted z-score was -0.0579.

Consider GCAUUGUCUCUCUUAUGUUTT against SYVN1, for which the median seed-adjusted z-score is -1.41 (active).

In the case of GGAUGUUUUUCGAAGGAUATT against RHEB, the median seed-adjusted z-score is -0.387.

As to CGUUAUUGCCUGUUUGGAATT against GUCY1A2, the median seed-adjusted z-score was -0.186.

GAACUUAGCUAAAUUGACUTT against BCHE: the median seed-adjusted z-score was 0.117.

Turning to GCCCAUCACCUCUUCAUGATT against RAMP1, the median seed-adjusted z-score was -0.031.

As for GCCUAGAUGAGCGAAUUUATT against LSM3, the median seed-adjusted z-score was -1.36 (active).

GCUCUGUACAGGAAACUCUTT against IL2RA: the median seed-adjusted z-score was 0.587.

In the case of CAUCAAGCCUCAUCUAAUATT against CHD1, the median seed-adjusted z-score was -1.03 (active).

For GCAACUCCUUCCUCGCUAATT against RBM17, the median seed-adjusted z-score is 0.

Take AAGUGGGAGUUACAUUAAATT against DLGAP2: the median seed-adjusted z-score is 0.295.

Consider GCCCAUUUCAUCAACCUGATT against PRDM15, for which the median seed-adjusted z-score is 0.258.

Consider GACUGUGAGACUUACCAUATT against MED20, for which the median seed-adjusted z-score was -1.66 (active).

CAGUGUUAAUGACCGAAGATT against EIF4G1: the median seed-adjusted z-score is -0.978.

As for CGUUGUCACUGAGAUCACATT against AVIL, the median seed-adjusted z-score was -0.127.

With CCGUAGCAAUAGUAGGUGUTT against UBA5, the median seed-adjusted z-score was -0.105.

As for CCCUCACCGUGCAUGAGAATT against ZNF74, the median seed-adjusted z-score is 1.17 (active).

With GCCUGAACCGAGUAGAAGATT against KCNQ1, the median seed-adjusted z-score is -0.0525.

Take AGAGAAUCUCGAGGAUAUATT against ZNF74: the median seed-adjusted z-score is 1.17 (active).

On to GGAUCGUAGUGAAACCGAUTT against DDX17, for which the median seed-adjusted z-score is 0.231.

Turning to CCAUGACUGUCAAUCGUCATT against GFM1, the median seed-adjusted z-score was -0.0641.

In the case of CCAUCCUGAUAAGAACCCATT against DNAJA1, the median seed-adjusted z-score was -0.00548.

For the sequence GGCUACAACAUGACUCGUATT against FZD10, the median seed-adjusted z-score is -0.226.

With GAGUGGAGCGUACAUCCUATT against ZXDA, the median seed-adjusted z-score was -0.0748.

For GCAUGCAGAUGUUCGGCAATT against CACNA1F, the median seed-adjusted z-score was 0.22.

In the case of CUACAAGCAUCGAUAGUAATT against EIF4G3, the median seed-adjusted z-score is -0.0562.

As to CAUACACUCUACUCCUGCUTT against CDH26, the median seed-adjusted z-score is 0.

In the case of AAAAGACCGUCAACCCUUATT against A2BP1, the median seed-adjusted z-score was 1.17 (active).

Regarding CCAUCUCCAGUUGUAUUUUTT against CHKA, the median seed-adjusted z-score is -0.558.

As to CCUUUUACAUGUUCUAUUUTT against SIVA1, the median seed-adjusted z-score is 0.0451.

For GGUGAAAGGUCAGAUCUAATT against ZNF436, the median seed-adjusted z-score is 0.00767.

Consider CUUCAUCUUUUACACCAUUTT against SLC35B2, for which the median seed-adjusted z-score is -0.313.

With CAAAGAUCAUGAUAUUCCATT against JUB, the median seed-adjusted z-score was -0.0898.

Regarding GCUCAAAUGGAGAACUAAATT against GALNT8, the median seed-adjusted z-score is -0.283.

In the case of GGAUCUAUCUUAACGACCATT against GAN, the median seed-adjusted z-score is -1.07 (active).

Regarding CAAUAAGACUGAGUUAUUATT against ETNK1, the median seed-adjusted z-score is 0.299.

Take GCAUGAACAUUACGGAUAUTT against CARS: the median seed-adjusted z-score was 0.

With CUGUCAAUGUUAUUACUCUTT against TSG101, the median seed-adjusted z-score was 1.48 (active).

Turning to GCCUAGAAUUUGUAUCCCATT against ATXN2, the median seed-adjusted z-score was 0.

In the case of CGGAAGCAGUUCCAACUUUTT against AKAP8, the median seed-adjusted z-score was -0.252.

GGAAUUGUGGUGUUAGUAATT against POLN: the median seed-adjusted z-score is -0.129.

For GAGCGAAGAUGUCCGAAAATT against MIPEP, the median seed-adjusted z-score was -0.169.

Regarding CCUACUACCUCAAACACCATT against SYVN1, the median seed-adjusted z-score is -1.41 (active).

For the sequence CGUUCCUAAGCUACAAGAATT against TMPRSS9, the median seed-adjusted z-score was 0.106.

CACUUGAUGUUAUUCGUGUTT against MOAP1: the median seed-adjusted z-score is 0.0405.

Take GAGUUGAAGUUAAAGUAAATT against MORF4: the median seed-adjusted z-score was 0.0121.

With CCUUGAUCCUCGACUGUAATT against COL5A1, the median seed-adjusted z-score is -0.00475.

Regarding GCUUGACUUCAAAACUAAATT against SERPIND1, the median seed-adjusted z-score was 0.133.

Regarding AGAUAACUGGAAAAUGUCUTT against SLC22A18AS, the median seed-adjusted z-score was 0.0382.

For the sequence CAACCACAAUGUUCGUAAATT against GBF1, the median seed-adjusted z-score was -0.162.

As for CCAAGCCUCUUUCCUACAATT against GPR52, the median seed-adjusted z-score is -1.17 (active).

For the sequence CAUUCAUCAUCCACCCAGATT against MUPCDH, the median seed-adjusted z-score is -0.329.

On to CCACUCUCAUCAAAUCCGATT against MLL2, for which the median seed-adjusted z-score was -2.11 (active).

Turning to GCUUCUAAAUGUGAGACGATT against GCNT4, the median seed-adjusted z-score is -0.0629.

Regarding GCAUUAGAAACUUACAAGATT against TROVE2, the median seed-adjusted z-score is 0.399.

As to GUGCUACAAUUGUACAGUATT against CREM, the median seed-adjusted z-score was -2.37 (active).

Consider CCAGAAUGCCCAUAUCACATT against RS1, for which the median seed-adjusted z-score was -0.684.

As for GCGCAAUAAUGAACGGCAATT against GALNT14, the median seed-adjusted z-score was 0.

In the case of GGAAGUUCAUUACCAGAAUTT against PLCZ1, the median seed-adjusted z-score is 0.

Turning to CGAAGGAAAUGUACAGCAATT against SLC25A42, the median seed-adjusted z-score was -1.02 (active).

Take AAAUCGCGACGACUAAAUATT against CCBE1: the median seed-adjusted z-score was 0.964.

On to GCCGUGACCUACUUCAUCATT against SLC29A4, for which the median seed-adjusted z-score is 0.0192.

As to GUUCAGCACUCAUUAGACATT against ZNF17, the median seed-adjusted z-score was 0.579.
